# Measurements published in PubChem BioAssay (NCI).
# This is part of a sample that, as a whole, favours compounds with a hit. Of some 79,000 tested, about 15% had one in any assay. A number with no mark means an inactive call. The source made the active and inactive calls. Cut-off read from the data, not from the text of the source: active = growth inhibition above about 70%; inactive = the rest.
# What was measured:
# [1] = NCI Yeast Anticancer Drug Screen. Data for the rad50 strain (AID 155);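 note: 0% = growth of vehicle-only cultures of the same strain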; details: S. cerevisiae rad50 strain growth inhibition; at 50.0 µM; hits give high values
# In short: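 A DNA repair-deficient yeast mutant serves as the test organism; compound-induced growth inhibition is calculated against vehicle-treated cells.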
# [2] = NCI Yeast Anticancer Drug Screen. Data for the mec2-1 strain (AID 157); details: S. cerevisiae mec2-1 strain, at 50.0 µM, hits give high values
# In short: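 mec2-1 yeast strain, carrying an alteration in DNA damage repair or cell cycle control, was exposed to compounds; growth inhibition was measured relative to vehicle-treated controls.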
# [3] = NCI Yeast Anticancer Drug Screen. Data for the sgs1 mgt1 strain (AID 161);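 note: 0% = growth of cultures given vehicle only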; details: S. cerevisiae sgs1 mgt1 strain, at 50.0 µM, hits give high values
# In short: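 Compounds are added to genetically altered yeast, and growth is compared with cultures given vehicle alone to give percent inhibition.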
# [4] = NCI Yeast Anticancer Drug Screen. Data for the cln2 rad14 strain (AID 165);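 note: 0% = growth equal to vehicle treated cultures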; details: S. cerevisiae cln2 rad14 strain, at 50.0 µM, hits give high values
# In short: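 Yeast carrying cln2 and rad14 alterations (cell cycle control and DNA damage repair) were exposed to compounds. Growth inhibition was measured against vehicle-treated controls.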
# [5] = NCI Yeast Anticancer Drug Screen. Data for the bub3 strain (AID 167); details: S. cerevisiae bub3 mutant strain, at 50.0 µM, hits give high values
# In short: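 Inhibition values come from growth of compound-treated mutant yeast normalised to vehicle-treated controls.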
# [6] = NCI Yeast Anticancer Drug Screen. Data for the mlh1 rad18 strain (AID 175); details: S. cerevisiae mlh1 rad18 strain growth inhibition; at 50.0 µM; hits give high values
# In short: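 Growth inhibition of the yeast strain was measured after compound exposure and expressed relative to vehicle-treated controls. The strain carries defined defects in DNA damage repair.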
SMILES,growth inhibition [1],growth inhibition [2],growth inhibition [3],growth inhibition [4],growth inhibition [5],growth inhibition [6]
CC(=O)NC(C)CC1=CC(=O)C(C)=CC1=O (configuration not stated),1.45%,-13.4%,-16.1%,-33.7%,-18.9%,-11.6%
C=C(C(N)=O)c1ccc([N+](=O)[O-])o1,52.4%,44.7%,62.4%,30%,19.8%,90% (active)
CC(C)CCC(C)C1CCC2C3CC/C(=N/Nc4ccc([N+](=O)[O-])cc4[N+](=O)[O-])C(C)(CCC(=O)O)C3CCC12C (configuration not stated),-45.8%,-12.2%,-24.9%,-24.2%,-0.1%,-3.4%
CC(=O)Nc1cc2cc(N=CN(C)C)ccc2oc1=O,-24.9%,-43.4%,-16.4%,-10.8%,-18.1%,-7.4%
O=C(c1ccccc1)c1cc(Cl)ccc1NCC(O)COc1ccc(Cl)cc1 (configuration not stated),-12.8%,7.05%,-33%,-12.6%,-0.45%,-10.1%
CCCCCCCCC1C(CCCCCCCC(=O)OC)C2(Cl)C(Cl)=C(Cl)C1(Cl)C2(Cl)Cl (configuration not stated),25.6%,-11.5%,-1.05%,3.05%,-1.2%,14.3%
N#CCCC(CC#N)S(=O)(=O)O (configuration not stated),14.3%,1.65%,-7.75%,-54.6%,15.7%,-13.1%
O=S1(=O)CCCCC1C(O)(c1ccccc1)c1ccccc1 (configuration not stated),96% (active),94.2% (active),91.2% (active),95.5% (active),95.8% (active),96% (active)
O=C1c2ccccc2C2(O)Oc3cccc(O)c3C12O (configuration not stated),6.45%,4.55%,-2%,-14.9%,2.85%,49.9%
Cc1c(C)n(S(=O)(=O)c2ccccc2)c2ccccc12,20.6%,10.4%,21.4%,27.9%,13.2%,27.4%
O=C(CS(=O)(=O)Cc1ccccc1)N1CCOCC1,-9.4%,-13.3%,-6.55%,-3.8%,-3%,-27.5%
CC(C)Nc1ccc(O)cc1,-21.1%,-40%,-4.2%,-6.3%,-10.3%,-8%
CCCC(CC/C(C)=N/NC(N)=O)[N+](=O)[O-] (configuration not stated),-20.1%,-9.25%,0.05%,-9.55%,4.75%,8.5%
N#C/C(=C\c1cccs1)C(N)=S,6.85%,-18.6%,-6.45%,-31.2%,-9.1%,1.65%
CCC(C)(O)Cc1ccccc1Cl (configuration not stated),30.1%,24.1%,21.9%,17.1%,7.2%,11.8%
NC1CCCCC1NCCNC1CCCCC1N (configuration not stated),-3.15%,9.35%,16.4%,-12.9%,42.4%,10.8%
S=c1sc2c(Cl)ncnc2n1-c1ccccc1,1.55%,24.4%,13.2%,11.8%,9.7%,5.6%
COc1cc2oc(-c3ccc(O)cc3)cc(=O)c2c(OC)c1OC,-4.35%,-5.95%,-2.35%,-26.7%,17.9%,12.3%
CC(=O)/C(C)=N/Nc1ccccc1,7.35%,8.6%,-2.6%,-11%,-5.7%,11%
COC(=O)C(C(=O)c1ccccc1)c1ccccc1 (configuration not stated),30.6%,16.9%,9.5%,6.35%,8.4%,38.7%
CCCCC(=O)CCCC,3.55%,-14%,-5.1%,-3.3%,-4.95%,4.35%

SMILES,growth inhibition [1],growth inhibition [2],growth inhibition [3],growth inhibition [4],growth inhibition [5],growth inhibition [6]
CCOC(=O)C(N)C(O)c1ccncc1 (configuration not stated),-8%,-2.45%,-4.25%,-19.8%,1.5%,2.2%
CCOC(=O)C1=C(NC(C)(C)C)OCC1=O,-10.7%,-17.9%,-2.2%,3.1%,-16.6%,16.1%
O=C(O)CC[C@H](NC(=O)c1ccc(-n2nc3ccc(O)cc3nc2=O)cc1)C(=O)O,-6.65%,-8.25%,11.9%,9.95%,33.8%,14.5%
CN(C)C(=O)CCOc1ccccc1,0.55%,-12.6%,-18.9%,-56.3%,-7.05%,-7.2%
c1ccc(SCCP(CCP(c2ccccc2)c2ccccc2)c2ccccc2)cc1 (configuration not stated),34.9%,2.6%,14.3%,22.4%,37.8%,57.1%
FC(F)(F)c1ccc2nc[nH]c2c1,5.3%,-10.2%,-3.15%,-10.4%,9.6%,6.95%
COc1ccc(-c2cc(-c3ccccc3)c(C#N)c(=O)[nH]2)cc1,22.9%,5.85%,17.4%,17%,6.3%,21%
C[C@H](N)C(O)/C=C/c1ccccc1 (some centres not stated),5.1%,-9.05%,-0.7%,-2.55%,-0.3%,-7.05%
OC1CC2COCC2CC1O (configuration not stated),22.6%,1.7%,11.1%,6.9%,4.4%,10%
Nc1c2cc3c(cc2c[n+]2ccc4ccccc4c12)OCO3,38.9%,44%,32.6%,19.9%,43.9%,54.5%
CC1=NN(C(=O)c2ccc(Cl)cc2)C(=O)/C1=C/c1ccc(O)cc1,-6.65%,-16.6%,-38.6%,-7.55%,-3.55%,-19.9%
COCCCNC(=O)c1nc2ccccc2c(=O)n1NC(=O)Cc1ccccc1,-14.1%,-19.8%,7%,4.35%,0.3%,-7.75%
Cc1ccc(NC(=S)N(CCC#N)C2CCCCC2)cc1,-7.6%,-10.1%,16.2%,6.95%,6.3%,0.85%
O=C(c1ccccc1)c1ccc(OCCOc2ccc(C(=O)c3ccccc3)cc2)cc1,-0.7%,-1.7%,2.15%,-15.1%,3.9%,-13.2%
COc1cc2c(cc1OC)C(=O)C(C1=C(SC(=N)N)C(=O)c3cc(OC)c(OC)cc31)C2 (configuration not stated),-7.4%,-21.9%,-7.75%,-0.65%,2.85%,-2%
CCCCOC(=O)/C(=C\c1cccc(OC)c1)NC(=O)c1ccccc1,15.8%,14.9%,28.5%,11.2%,58.2%,34.6%
O=C(O)C1C2C=CC(O2)C1C(=O)NCc1ccncc1 (configuration not stated),-10%,14.7%,-7.8%,-30.1%,-32.5%,3.35%
CCCC1OCC(O)C(C(O)C(=O)CN(Cc2ccccc2)Cc2ccccc2)O1 (configuration not stated),0.1%,1.35%,1.55%,-9.5%,-3.8%,3.75%
COc1ccc(C(=O)c2ccccc2)c(OC(=O)Nc2c(Cl)cccc2Cl)c1,-4.25%,-23.9%,10.2%,1.05%,-0.1%,22.6%
O=C(O)CCC(=O)Nc1ccccc1C(=O)O,-1.15%,11.8%,-8.15%,0.15%,5.6%,-4.5%
c1cc2c3c(cccc3c1)-c1nc3ccccc3nc1-2,-5.1%,-21.4%,-5.2%,4.05%,0.2%,19.8%
